Experimental data: PubChem BioAssay AID1434 (Sanford-Burnham Center for Chemical Genomics, 2008)
Hit rate of the full screen: of about 220,000 compounds, about 1,600 (0.73%) were called active.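 The calls were made as follows: active = mean inhibition across duplicate retests at 20 µM reaching about 50% (limit read from the data); inactive = the rest, inconclusive results apart.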 Many of the other results were omitted from the sample, so actives are more common in it than they were.

Target: Runt-related transcription factor 1 (Homo sapiens) + Core-binding factor subunit beta (Homo sapiens) (UniProt Q01196+Q13951)
Experiment: disruptors of Runt domain/CBFb-SMMHC interaction – biochemical, FRET, Cerulean-Runt, Venus-CBFb-SMMHC, uHTS, primary screen (AID 1434);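 also: 0% = DMSO wells and 100% = wells with excess untagged CBFb-SMMHC; inhibitors lower the FRET ratio by blocking Runt binding to CBFb-SMMHC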
Settings: Cerulean-Runt/Venus-CBFb-SMMHC FRET ratio 530/480, 1 h, at 20 µM, stronger effect = higher value

Chain of Runt-related transcription factor 1 (Homo sapiens) + Core-binding factor subunit beta (Homo sapiens) (Q01196 whole entry, looked up, the tested form may be a part): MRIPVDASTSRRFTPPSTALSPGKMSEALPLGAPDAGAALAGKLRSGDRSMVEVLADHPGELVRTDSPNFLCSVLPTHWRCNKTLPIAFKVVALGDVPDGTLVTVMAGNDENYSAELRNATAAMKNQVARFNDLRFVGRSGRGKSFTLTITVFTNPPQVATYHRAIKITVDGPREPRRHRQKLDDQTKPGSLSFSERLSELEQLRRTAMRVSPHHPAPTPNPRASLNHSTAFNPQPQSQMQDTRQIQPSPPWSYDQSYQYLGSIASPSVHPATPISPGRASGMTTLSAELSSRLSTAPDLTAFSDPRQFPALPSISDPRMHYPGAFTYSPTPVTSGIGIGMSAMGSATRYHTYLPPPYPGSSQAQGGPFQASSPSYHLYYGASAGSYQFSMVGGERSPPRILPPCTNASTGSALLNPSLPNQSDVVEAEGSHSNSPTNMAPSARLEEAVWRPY
Chain of Runt-related transcription factor 1 (Homo sapiens) + Core-binding factor subunit beta (Homo sapiens) (Q13951 whole entry, looked up, the tested form may be a part): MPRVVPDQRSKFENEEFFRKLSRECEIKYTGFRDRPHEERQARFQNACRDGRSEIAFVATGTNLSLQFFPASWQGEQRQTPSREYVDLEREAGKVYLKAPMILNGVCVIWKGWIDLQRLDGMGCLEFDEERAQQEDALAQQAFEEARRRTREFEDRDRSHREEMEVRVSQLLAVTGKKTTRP

For `CCCCNC(=O)CCNC(=O)c1ccc(C(C)(C)C)cc1`, the inhibition was -0.2% (inactive).
`CC(C)N(C)C(=O)CCc1nnc(CCc2c[nH]c3ccccc23)o1` was tested, and the inhibition was -1.1% (inactive).
`CCS(=O)(=O)c1ccc(O)c(NC(=O)COc2ccc(Cl)cc2)c1` was tested, and the inhibition was 0.3% (inactive).
With `CCN(CC)CCn1c(/N=C/c2cc(Br)ccc2O)nc2ccccc21` the inhibition was -10.6% (inactive).
For `N#Cc1c(C(F)(F)F)cc(-c2cccs2)nc1N1CCCCC1`, the inhibition was 82.5% (active) and the inhibition (retest duplicate average) was 79.2%.
With `CCC1=C(C(=O)OC)C(c2cc(OC)ccc2OC)C(C#N)=C(N)O1` (centres undefined) the inhibition was -8.1% (inactive).
For `Cc1cc(C)c(C#N)c(N2CCC(C(N)=O)CC2)n1`, the inhibition was 3% (inactive).
`O=C(C1CCCO1)N1CCN(C(=S)NC2CC2)CC1` (centres undefined) was tested, and the inhibition was -0.8% (inactive).
In the case of `CSc1sc(C)cc1C1C(C#N)=C(N)N(c2cccnc2)C2=C1C(=O)CCC2` (centres undefined), the inhibition is reported as 76.1% (active) and the inhibition (retest duplicate average) is reported as 73.7%.
With `Cc1ccc(C)c(Cn2nnc3c(=O)[nH]c(C(=O)Nc4ccc(F)cc4)nc32)c1` the inhibition was 1.2% (inactive).
With `C=CCNC(=O)COC(=O)c1ccccc1C(=O)N(C)C1CCCCC1` the inhibition was -5.7% (inactive).
For `CS(=O)(=O)c1sc2nc(-c3ccccc3)cc(-c3ccccc3)c2c1N`, the inhibition was 83.9% (active) and the inhibition (retest duplicate average) was 108%.
For `Cc1ccc(Nc2nc(N)nc(CN3CCN(Cc4ccccc4)CC3)n2)cc1Cl`, the inhibition was 1.7% (inactive).
In the case of `Cc1ccc2nc(COc3ccc(N(C)S(=O)(=O)c4ccccc4)cc3)cc(=O)n2c1`, the inhibition is reported as 7.6% (inactive).
For `Cc1ccc(-n2c(=O)c(C#N)cc3c(=O)n4ccccc4nc32)cc1C`, the inhibition was 58.7% (active) and the inhibition (retest duplicate average) was 72.9%.
In the case of `COc1cc(/C=N/NC(=S)Nc2cccnc2)cc(OC)c1O`, the inhibition is reported as 3% (inactive).
In the case of `Cc1cc(C)c2nc(-c3ccco3)cc(C(=O)O)c2c1`, the inhibition is reported as 21.4% (inactive).
With `CCOc1ccc2nc(NCCNS(=O)(=O)c3ccccc3)c(C#N)cc2c1` the inhibition was 34% (inactive).
For `CC(C)CCNC(=O)C1CCC(CNc2c(N3CCC(C)CC3)c(=O)c2=O)CC1` (centres undefined), the inhibition was -1.8% (inactive).
For `CCOC(=O)c1cc2n(c1N)-c1ccccc1C2=O`, the inhibition was 2.2% (inactive).
With `O=c1oc2cc(O)ccc2cc1-c1ccc(F)cc1` the inhibition was 61.6% (active) and the inhibition (retest duplicate average) was 71.5%.
With `COCc1cc(=O)oc2cc(NS(=O)(=O)c3ccc(C)cc3)ccc12` the inhibition was 80.2% (active) and the inhibition (retest duplicate average) was 71.8%.
For `Cc1nc2c(c(=O)n1Cc1ccco1)c1nc3ccccc3nc1n2Cc1ccccc1`, the inhibition was 51.6% (active) and the inhibition (retest duplicate average) was 50.7%.
In the case of `COc1ccc2c(CC(=O)OCC(=O)NC(N)=O)coc2c1`, the inhibition is reported as 2.1% (inactive).
In the case of `O=C1OC(/C=C/c2ccccc2)=NC/1=C/c1ccco1`, the inhibition is reported as -22.3% (inactive).
`COc1ccccc1N1N=C(c2cccs2)CC1c1ccccc1` (centres undefined) was tested, and the inhibition was 48% (inactive).
`CN1OC(COC(=O)c2ccc(Cl)cc2)CC1c1ccccc1` (centres undefined) was tested, and the inhibition was 3.2% (inactive).
With `NC(=O)Nc1ccccc1C(=O)NCCc1ccccc1` the inhibition was 2.1% (inactive).
With `COC(=O)/C=C\C(=O)Nc1cccc([N+](=O)[O-])c1` the inhibition was 56% (active) and the inhibition (retest duplicate average) was 62.5%.
With `Cc1ccc(S(=O)(=O)Nc2ccc3ncccc3c2)cc1` the inhibition was -1.3% (inactive).
`CC(C)C1Nc2c(C(=O)O)cccc2C(Nc2ccccc2C(=O)O)C1(C)C` (centres undefined) was tested, and the inhibition was -10% (inactive).
For `Cc1cc(C)nc(SC2CCCCC2NS(=O)(=O)c2ccc(Cl)cc2)n1` (centres undefined), the inhibition was 2% (inactive).
In the case of `O=C(NCCN1CCOCC1)c1ccc2c(c1)ncn2C1CCCC1`, the inhibition is reported as 0.2% (inactive).
For `CC(C)c1cc(NCc2ccccn2)n2c(nc3ccccc32)c1C#N`, the inhibition was 29.3% (inactive).
`c1csc(-c2cn3c(n2)SCC3)c1` was tested, and the inhibition was -6.8% (inactive).
In the case of `CSCCC(Nc1ccc(S(=O)(=O)N2CCOCC2)cc1[N+](=O)[O-])C(=O)OCC(=O)N(C(C)C)C(C)C` (centres undefined), the inhibition is reported as -4.8% (inactive).
In the case of `CCN1C(=O)/C(=C\N2CCN(c3ccccc3)CC2)SC1=S`, the inhibition is reported as -1.5% (inactive).
In the case of `O=C(CCCO)N/N=C/c1cc(Br)ccc1O`, the inhibition is reported as 14.5% (inactive).
With `COCc1[nH]nc2c1C(C1C=CCCC1)C(C#N)=C(N)O2` (centres undefined) the inhibition was 3.6% (inactive).
In the case of `CCCn1c(N)c(C(=O)CSc2nnc(-c3cccnc3)n2-c2ccc(C)cc2C)c(=O)[nH]c1=O`, the inhibition is reported as 0.2% (inactive).
In the case of `CCOC(=O)CNC(=O)CSc1nnc(COc2ccc(Cl)cc2)n1CC`, the inhibition is reported as 2.7% (inactive).
In the case of `COc1ccc(CNC(=O)c2cc3c(=O)n4ccccc4nc3n(CC3CCCO3)c2=N)cc1` (centres undefined), the inhibition is reported as 92.1% (active) and the inhibition (retest duplicate average) is reported as 159%.
In the case of `c1ccc2cc3c(NCCN4CCOCC4)ccnc3cc2c1`, the inhibition is reported as 78.2% (active) and the inhibition (retest duplicate average) is reported as 71.5%.
For `CC(=O)c1c(C)[nH]c(C(=O)OCC(=O)Nc2cc(S(=O)(=O)N3CCCCC3)ccc2C)c1C`, the inhibition was -9.5% (inactive).
With `Cc1cc(NC(C)C)n2c(nc3ccccc32)c1C#N` the inhibition was 31% (inactive).
In the case of `CCCc1cc(=O)oc2c(C)c(O)c(CN3CCCCC3)cc12`, the inhibition is reported as 70.4% (active) and the inhibition (retest duplicate average) is reported as 121%.
With `COCc1ccc(C(=O)N2CCc3c([nH]c4ccccc34)C2c2ccccn2)s1` (centres undefined) the inhibition was 2.3% (inactive).
For `Nc1nc(CC(=O)CSc2ccc(Cl)cc2)nc(Nc2ccc(F)cc2)n1`, the inhibition was -7.5% (inactive).
With `Cc1ccc(S(=O)(=O)NCCc2nnc3ccc(SCc4cccnc4)nn23)cc1` the inhibition was -6.7% (inactive).
In the case of `C=CCSc1nc(N)cc(=O)[nH]1`, the inhibition is reported as 0.7% (inactive).
In the case of `N#C/C(C(=S)Nc1ccccc1)=C1/NN=C(N2CCOCC2)N1c1ccccc1`, the inhibition is reported as 25.1% (inactive).
In the case of `O=C(CCc1ccccc1)Nc1ccc(NC(=O)C2CCCCC2)nc1`, the inhibition is reported as -1% (inactive).
With `Cc1cc(=O)oc2c(C(=O)c3ccccc3)c(OCC(N)=O)ccc12` the inhibition was -4.4% (inactive).
With `O=C(Nc1ccc(Cl)cc1)Nc1nnc(/C=C/c2ccccc2)s1` the inhibition was 6.5% (inactive).
With `COc1cc(C(=O)NC(=S)NCc2ccco2)cc(OC)c1OC` the inhibition was 1.1% (inactive).
With `O=c1cc(CN2CCN(S(=O)(=O)/C=C/c3ccccc3)CC2)c2ccc(O)cc2o1` the inhibition was 130% (active) and the inhibition (retest duplicate average) was 146%.
For `COc1ccc(CCn2c(=N)c(C(=O)NCc3ccco3)cc3c(=O)n4cccc(C)c4nc32)cc1`, the inhibition was 142% (active) and the inhibition (retest duplicate average) was 170%.
With `COc1ccc(-c2cc(-c3ccc(N)cc3)nc(N)c2C#N)cc1OC` the inhibition was 52.8% (inactive) and the inhibition (retest duplicate average) was 46.8%.
`Cc1ccc(Cn2c(C)nc3c(c2=O)c2nc4ccccc4nc2n3Cc2ccco2)cc1` was tested, and the inhibition was 46.8% (inactive).
With `CNC(=O)C(NC(=O)c1ccccc1)=C(C)C` the inhibition was -2.9% (inactive).
`COc1ccc2cc1Oc1ccc(cc1)C[C@H]1c3cc(c(OC)cc3CCN1C)Oc1c(O)c(OC)cc3c1[C@H](C2)N(C)CC3` was tested, and the inhibition was -0.6% (inactive).
For `Cc1nn(C)c(C)c1S(=O)(=O)N1CCC(CO)(Cc2ccc(Cl)cc2)CC1`, the inhibition was 2.4% (inactive).
`Cc1ccnc(N2CCC(C(=O)NC3CCCCCC3)CC2)n1` was tested, and the inhibition was 0.3% (inactive).
With `Nc1[nH][nH]c(=O)c1N=Nc1ccc2c(c1)OCO2` the inhibition was -0.1% (inactive).
With `Cc1ccc2nc(NCCCNC(=O)c3cnccn3)c(C#N)cc2c1` the inhibition was 32% (inactive).
With `CCOC(=O)c1c(NC(=S)Nc2ccccc2C)sc2c1CCC2` the inhibition was 4% (inactive).
`O=c1[nH]c(CN2CCN(S(=O)(=O)c3ccc4c(c3)OCCO4)CC2)nc2sc3c(c12)CCCC3` was tested, and the inhibition was -6.3% (inactive).
For `Cc1ccccc1Cn1c(=O)[nH]c2ccccc21`, the inhibition was -2% (inactive).
In the case of `CN(C)CCCn1c(N)c(C#N)c2nc(C#N)c(C#N)nc21`, the inhibition is reported as 78.7% (active) and the inhibition (retest duplicate average) is reported as 69.9%.
`Cc1c(Cc2ccccc2)c(=O)oc2cc(OCC(N)=O)ccc12` was tested, and the inhibition was 2.5% (inactive).
`CC(C)(C)OC(=O)c1c(N)n(CCCN2CCCC2=O)c2nc3ccccc3nc12` was tested, and the inhibition was 124% (active) and the inhibition (retest duplicate average) was 142%.
For `CN(C)c1ccnc2sc(C(=O)c3ccccc3)c(N)c12`, the inhibition was 39.2% (inactive).
With `Fc1cc(F)c2nc(Nc3nc4c(F)cccc4s3)sc2c1` the inhibition was 4.2% (inactive).
With `CN1CCNC(=O)C1CC(=O)NCCC1=CCCCC1` (centres undefined) the inhibition was -1.1% (inactive).
With `CNC(=O)c1cc2c(ccc3ccccc32)oc1=N` the inhibition was 82.8% (active) and the inhibition (retest duplicate average) was 162%.
In the case of `COc1ccc(N2C(=O)C(O)C2c2ccc(C)cc2)cc1` (centres undefined), the inhibition is reported as 1.6% (inactive).
With `C/C(CC1CC(C)(C)OC1=O)=N/Nc1nc(-c2ccccc2)cs1` (centres undefined) the inhibition was -0.6% (inactive).
`COc1cc(C(=O)N[C@@H](C)C(=O)NCc2ccco2)cc(OC)c1OC` was tested, and the inhibition was -2.9% (inactive).
`CC(=O)Nc1cccc([N+](=O)[O-])c1` was tested, and the inhibition was 0.2% (inactive).
For `CCCCCCCC[n+]1cccc(C(=O)N2c3c(nc(N)[nH]c3=O)NC(C)C2C)c1` (centres undefined), the inhibition was 3.4% (inactive).
`CC(=O)N1CCN(S(=O)(=O)c2cccc(C(=O)NC3CCC(C)CC3)c2)CC1` (centres undefined) was tested, and the inhibition was 4.4% (inactive).
With `COc1ccc(C2=NN(c3ccccc3)C(c3cccs3)C2)cc1` (centres undefined) the inhibition was 6% (inactive).
